# Data: article PMC7862700, “An all-to-all approach to the identification of sequence-specific readers for epigenetic DNA modifications on cytosine”
# Tests used:
# Assay in all cases: DAPPL (digital affinity profiling via proximity ligation, sequencing); 10 mM Tris-HCl pH 7.5, 50 mM NaCl, 1 mM DTT, 4% glycerol, room temperature, 30 min; GST-TFs on glutathione beads, 16-mer random dsDNA library, 0.1% formaldehyde crosslink after washing; high values mean tight binding
# Conditions in all cases: protein: recombinant; tags: N-terminal GST; dsDNA, one strand shown
# [1] = molecular target: T1, FLI1 (Homo sapiens, UniProt Q01543 1-452)
# T1 sequence: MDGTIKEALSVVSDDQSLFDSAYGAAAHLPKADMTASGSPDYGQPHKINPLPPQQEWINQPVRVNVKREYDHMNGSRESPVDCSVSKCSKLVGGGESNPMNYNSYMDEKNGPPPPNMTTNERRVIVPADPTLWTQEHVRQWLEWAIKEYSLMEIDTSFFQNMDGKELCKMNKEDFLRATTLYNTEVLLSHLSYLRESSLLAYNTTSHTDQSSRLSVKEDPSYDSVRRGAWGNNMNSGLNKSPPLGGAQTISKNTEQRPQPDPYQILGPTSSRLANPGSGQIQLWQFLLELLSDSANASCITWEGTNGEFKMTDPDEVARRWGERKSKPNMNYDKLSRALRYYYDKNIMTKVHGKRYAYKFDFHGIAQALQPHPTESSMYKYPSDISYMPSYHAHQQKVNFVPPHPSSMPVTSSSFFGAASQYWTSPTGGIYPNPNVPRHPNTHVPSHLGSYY
# In short: (§1)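 GST fusions of human transcription factors were expressed in yeast and captured with glutathione beads. Once given DNA barcodes and pooled alongside a tag-only sample, they were incubated for 30 min at room temperature with 200 nmole of a random double-stranded 16-mer DNA library in Tris/NaCl/DTT/glycerol buffer, then washed, crosslinked (0.1% formaldehyde), proximity-ligated, PCR-amplified and sequenced on an Illumina NextSeq500. The binding signal of each hexamer is its read frequency for a factor divided by its frequency for the tag-only sample.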
# [2] = molecular target: T2, ELK1 (Homo sapiens, UniProt P19419 1-428)
# T2 sequence: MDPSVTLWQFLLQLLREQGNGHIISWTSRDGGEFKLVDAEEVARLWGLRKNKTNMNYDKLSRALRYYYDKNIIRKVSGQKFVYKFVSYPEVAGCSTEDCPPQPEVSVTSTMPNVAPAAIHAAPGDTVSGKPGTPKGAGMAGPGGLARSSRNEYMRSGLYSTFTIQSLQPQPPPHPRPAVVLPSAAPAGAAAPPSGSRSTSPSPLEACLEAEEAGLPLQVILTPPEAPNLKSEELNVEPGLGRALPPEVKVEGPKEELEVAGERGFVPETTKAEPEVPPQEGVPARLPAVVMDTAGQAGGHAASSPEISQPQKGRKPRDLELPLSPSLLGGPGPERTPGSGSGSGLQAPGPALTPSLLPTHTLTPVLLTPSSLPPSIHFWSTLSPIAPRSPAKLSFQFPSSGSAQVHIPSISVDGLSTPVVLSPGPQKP
# In short: as §1
# [3] = molecular target: T3, GABPA (Homo sapiens, UniProt Q06546 1-454)
# T3 sequence: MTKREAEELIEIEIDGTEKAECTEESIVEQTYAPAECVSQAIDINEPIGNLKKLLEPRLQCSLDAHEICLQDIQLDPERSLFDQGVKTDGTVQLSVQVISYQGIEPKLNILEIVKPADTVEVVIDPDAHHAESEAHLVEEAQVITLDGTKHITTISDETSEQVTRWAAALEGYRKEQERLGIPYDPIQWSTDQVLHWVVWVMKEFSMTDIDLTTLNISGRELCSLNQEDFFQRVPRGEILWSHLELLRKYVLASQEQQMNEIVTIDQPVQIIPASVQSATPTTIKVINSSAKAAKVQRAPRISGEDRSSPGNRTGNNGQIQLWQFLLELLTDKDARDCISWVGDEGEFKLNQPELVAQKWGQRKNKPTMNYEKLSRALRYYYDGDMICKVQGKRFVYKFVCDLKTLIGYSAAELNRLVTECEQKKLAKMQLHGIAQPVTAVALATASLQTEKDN
# In short: as §1
# [4] = molecular target: T4, ERG (Homo sapiens, UniProt P11308 1-479)
# T4 sequence: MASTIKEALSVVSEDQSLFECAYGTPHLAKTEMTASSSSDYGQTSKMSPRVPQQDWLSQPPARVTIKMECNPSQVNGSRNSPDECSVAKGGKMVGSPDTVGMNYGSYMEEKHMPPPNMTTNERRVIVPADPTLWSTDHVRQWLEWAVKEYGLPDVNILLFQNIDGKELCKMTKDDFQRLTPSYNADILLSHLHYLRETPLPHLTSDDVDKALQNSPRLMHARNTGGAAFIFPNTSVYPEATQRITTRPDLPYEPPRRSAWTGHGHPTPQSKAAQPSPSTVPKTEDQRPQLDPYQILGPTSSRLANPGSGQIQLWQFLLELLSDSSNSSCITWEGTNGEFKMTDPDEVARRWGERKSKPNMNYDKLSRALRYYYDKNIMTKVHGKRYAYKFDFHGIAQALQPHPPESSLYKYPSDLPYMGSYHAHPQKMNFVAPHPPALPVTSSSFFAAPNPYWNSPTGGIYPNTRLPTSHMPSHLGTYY
# In short: as §1
# [5] = molecular target: ELF1 (Homo sapiens, UniProt P32519 1-619)
# In short: as §1
# [6] = molecular target: T5, EHF (Homo sapiens, UniProt Q9NZC4 1-300)
# T5 sequence: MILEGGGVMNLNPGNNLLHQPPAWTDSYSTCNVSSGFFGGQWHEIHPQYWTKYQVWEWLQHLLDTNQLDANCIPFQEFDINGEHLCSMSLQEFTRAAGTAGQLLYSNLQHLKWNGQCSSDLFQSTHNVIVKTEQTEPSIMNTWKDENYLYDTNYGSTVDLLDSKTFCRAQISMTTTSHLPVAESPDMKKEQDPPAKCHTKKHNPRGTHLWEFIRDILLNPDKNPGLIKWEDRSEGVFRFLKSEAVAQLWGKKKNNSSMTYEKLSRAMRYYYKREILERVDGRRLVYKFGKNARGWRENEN
# In short: as §1
# [7] = molecular target: SPIB (Homo sapiens, UniProt Q01892 1-262)
# In short: as §1
# [8] = molecular target: T6, ELK3 (Homo sapiens, UniProt P41970 1-407)
# T6 sequence: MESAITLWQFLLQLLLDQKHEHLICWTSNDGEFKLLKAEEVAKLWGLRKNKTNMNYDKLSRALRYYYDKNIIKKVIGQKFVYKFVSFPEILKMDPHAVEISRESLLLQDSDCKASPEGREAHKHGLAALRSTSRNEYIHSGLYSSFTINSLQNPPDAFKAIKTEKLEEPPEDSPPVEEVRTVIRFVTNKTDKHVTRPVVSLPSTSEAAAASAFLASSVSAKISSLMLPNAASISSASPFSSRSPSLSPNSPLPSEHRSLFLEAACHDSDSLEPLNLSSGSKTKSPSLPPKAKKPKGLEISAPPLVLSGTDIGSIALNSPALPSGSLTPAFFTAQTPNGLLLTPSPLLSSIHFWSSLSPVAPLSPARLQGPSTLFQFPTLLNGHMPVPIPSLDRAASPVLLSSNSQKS
# In short: as §1
# [9] = molecular target: T7, FEV (Homo sapiens, UniProt Q99581 1-238)
# T7 sequence: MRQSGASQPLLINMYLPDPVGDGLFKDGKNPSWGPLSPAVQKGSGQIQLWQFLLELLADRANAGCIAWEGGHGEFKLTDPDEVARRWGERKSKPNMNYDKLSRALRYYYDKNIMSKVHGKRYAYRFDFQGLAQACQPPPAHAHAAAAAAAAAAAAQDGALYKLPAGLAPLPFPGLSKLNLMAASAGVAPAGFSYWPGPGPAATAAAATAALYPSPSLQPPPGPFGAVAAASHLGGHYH
# In short: as §1
# [10] = molecular target: ETV5 (Homo sapiens, UniProt P41161 1-510)
# In short: as §1
# [11] = molecular target: T8, SPIC (Homo sapiens, UniProt Q8N5J4 1-248)
# T8 sequence: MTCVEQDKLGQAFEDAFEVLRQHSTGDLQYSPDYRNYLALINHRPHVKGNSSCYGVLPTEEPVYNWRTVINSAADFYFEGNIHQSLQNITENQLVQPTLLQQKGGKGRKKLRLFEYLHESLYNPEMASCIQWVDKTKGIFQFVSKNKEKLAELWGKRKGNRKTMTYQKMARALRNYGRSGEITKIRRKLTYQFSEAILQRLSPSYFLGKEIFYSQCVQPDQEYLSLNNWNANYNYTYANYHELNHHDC
# In short: as §1
# [12] = molecular target: ELF4 (Homo sapiens, UniProt Q99607 1-663)
# In short: as §1
# [13] = molecular target: ETV1 (Homo sapiens, UniProt P50549 1-477)
# In short: as §1
# [14] = molecular target: T9, ERF (Homo sapiens, UniProt P50548 1-548)
# T9 sequence: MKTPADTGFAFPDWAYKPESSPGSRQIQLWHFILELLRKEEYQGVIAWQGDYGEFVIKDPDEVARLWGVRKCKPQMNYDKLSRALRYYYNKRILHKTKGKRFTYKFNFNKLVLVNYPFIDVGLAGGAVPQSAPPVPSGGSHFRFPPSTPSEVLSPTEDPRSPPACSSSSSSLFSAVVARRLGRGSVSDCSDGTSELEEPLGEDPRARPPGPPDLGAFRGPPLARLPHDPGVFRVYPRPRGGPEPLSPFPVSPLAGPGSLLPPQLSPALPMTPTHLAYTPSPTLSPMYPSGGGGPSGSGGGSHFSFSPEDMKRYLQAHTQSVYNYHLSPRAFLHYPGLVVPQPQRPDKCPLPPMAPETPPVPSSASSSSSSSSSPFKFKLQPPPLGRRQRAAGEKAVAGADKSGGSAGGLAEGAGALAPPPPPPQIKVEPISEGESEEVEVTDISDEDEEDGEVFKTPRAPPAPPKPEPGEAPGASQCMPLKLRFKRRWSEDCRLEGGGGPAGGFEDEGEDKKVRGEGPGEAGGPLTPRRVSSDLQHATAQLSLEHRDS
# In short: as §1
# [15] = molecular target: T10, ETV3L (Homo sapiens, UniProt Q6ZN32 1-361)
# T10 sequence: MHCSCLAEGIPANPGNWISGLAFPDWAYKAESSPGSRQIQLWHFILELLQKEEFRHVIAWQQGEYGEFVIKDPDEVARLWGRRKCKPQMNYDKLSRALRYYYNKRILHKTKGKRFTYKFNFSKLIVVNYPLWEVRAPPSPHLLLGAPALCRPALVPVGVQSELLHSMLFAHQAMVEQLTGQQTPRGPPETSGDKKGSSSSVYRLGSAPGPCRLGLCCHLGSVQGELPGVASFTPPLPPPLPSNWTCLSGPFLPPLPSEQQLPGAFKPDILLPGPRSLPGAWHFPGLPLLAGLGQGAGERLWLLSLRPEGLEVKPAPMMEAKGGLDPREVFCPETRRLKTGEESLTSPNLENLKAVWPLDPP
# In short: as §1
# [16] = molecular target: T11, ETS2 (Homo sapiens, UniProt P15036 1-469)
# T11 sequence: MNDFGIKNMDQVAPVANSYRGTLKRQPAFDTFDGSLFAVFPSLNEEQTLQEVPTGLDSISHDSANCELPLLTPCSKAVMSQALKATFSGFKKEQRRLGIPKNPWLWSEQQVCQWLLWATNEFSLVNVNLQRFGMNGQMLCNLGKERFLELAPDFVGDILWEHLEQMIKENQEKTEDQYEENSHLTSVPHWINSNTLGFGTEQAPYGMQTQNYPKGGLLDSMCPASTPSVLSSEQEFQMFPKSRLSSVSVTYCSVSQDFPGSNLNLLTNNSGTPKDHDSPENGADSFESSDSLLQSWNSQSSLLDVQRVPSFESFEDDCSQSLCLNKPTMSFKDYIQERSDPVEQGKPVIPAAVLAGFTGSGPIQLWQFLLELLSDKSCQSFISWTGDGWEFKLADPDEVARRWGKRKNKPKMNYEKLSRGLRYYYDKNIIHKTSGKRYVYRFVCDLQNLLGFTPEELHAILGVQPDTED
# In short: as §1
# [17] = molecular target: T12, ELF5 (Homo sapiens, UniProt Q9UKW6-2 1-255)
# T12 sequence: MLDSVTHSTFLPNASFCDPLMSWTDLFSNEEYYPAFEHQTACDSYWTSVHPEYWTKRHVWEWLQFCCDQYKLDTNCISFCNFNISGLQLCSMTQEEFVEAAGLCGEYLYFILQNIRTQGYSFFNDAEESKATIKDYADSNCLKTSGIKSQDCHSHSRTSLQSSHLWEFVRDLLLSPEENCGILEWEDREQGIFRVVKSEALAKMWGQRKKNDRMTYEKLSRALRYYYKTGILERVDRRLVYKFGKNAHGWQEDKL
# In short: as §1
# [18] = molecular target: T13, ETV3 (Homo sapiens, UniProt P41162-2 1-143)
# T13 sequence: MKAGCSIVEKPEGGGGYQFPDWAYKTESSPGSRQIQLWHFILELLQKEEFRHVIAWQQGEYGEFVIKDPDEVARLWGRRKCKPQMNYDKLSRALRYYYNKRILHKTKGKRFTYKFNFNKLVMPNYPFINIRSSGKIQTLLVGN
# In short: as §1
# [19] = molecular target: ETV6 (Homo sapiens, UniProt P41212 1-452)
# In short: as §1
# Sequence of ELF4 (Q99607 whole entry): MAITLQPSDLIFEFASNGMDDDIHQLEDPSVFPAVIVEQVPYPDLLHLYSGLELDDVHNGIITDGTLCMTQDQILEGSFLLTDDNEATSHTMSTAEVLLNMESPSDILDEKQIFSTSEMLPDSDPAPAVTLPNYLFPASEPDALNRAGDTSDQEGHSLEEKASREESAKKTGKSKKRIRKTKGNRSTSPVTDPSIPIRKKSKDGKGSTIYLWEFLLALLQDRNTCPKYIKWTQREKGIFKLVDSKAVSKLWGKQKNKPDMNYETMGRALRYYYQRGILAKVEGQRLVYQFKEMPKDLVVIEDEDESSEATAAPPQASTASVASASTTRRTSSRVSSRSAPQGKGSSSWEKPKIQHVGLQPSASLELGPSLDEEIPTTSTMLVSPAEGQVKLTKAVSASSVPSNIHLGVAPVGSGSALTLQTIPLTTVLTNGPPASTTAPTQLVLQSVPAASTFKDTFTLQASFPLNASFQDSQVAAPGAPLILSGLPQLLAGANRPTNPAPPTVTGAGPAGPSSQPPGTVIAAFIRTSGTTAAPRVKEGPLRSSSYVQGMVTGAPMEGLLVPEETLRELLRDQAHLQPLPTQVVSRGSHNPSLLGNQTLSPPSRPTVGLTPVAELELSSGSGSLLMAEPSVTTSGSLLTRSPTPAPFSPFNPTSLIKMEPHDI
# Sequence of ETV1 (P50549 whole entry): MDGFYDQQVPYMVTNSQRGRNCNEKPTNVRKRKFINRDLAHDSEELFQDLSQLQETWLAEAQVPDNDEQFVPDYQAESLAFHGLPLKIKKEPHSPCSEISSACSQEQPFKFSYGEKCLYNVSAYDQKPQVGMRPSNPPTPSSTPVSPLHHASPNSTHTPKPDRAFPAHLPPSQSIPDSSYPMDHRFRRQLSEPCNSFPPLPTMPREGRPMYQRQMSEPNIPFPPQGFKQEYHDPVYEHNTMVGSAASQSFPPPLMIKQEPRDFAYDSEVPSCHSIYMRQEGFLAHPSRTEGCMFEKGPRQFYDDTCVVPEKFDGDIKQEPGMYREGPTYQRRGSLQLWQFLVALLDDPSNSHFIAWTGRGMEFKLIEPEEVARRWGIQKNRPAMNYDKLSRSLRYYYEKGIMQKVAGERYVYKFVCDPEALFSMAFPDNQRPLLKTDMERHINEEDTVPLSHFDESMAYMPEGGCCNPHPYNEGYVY
# Sequence of ELF1 (P32519 whole entry): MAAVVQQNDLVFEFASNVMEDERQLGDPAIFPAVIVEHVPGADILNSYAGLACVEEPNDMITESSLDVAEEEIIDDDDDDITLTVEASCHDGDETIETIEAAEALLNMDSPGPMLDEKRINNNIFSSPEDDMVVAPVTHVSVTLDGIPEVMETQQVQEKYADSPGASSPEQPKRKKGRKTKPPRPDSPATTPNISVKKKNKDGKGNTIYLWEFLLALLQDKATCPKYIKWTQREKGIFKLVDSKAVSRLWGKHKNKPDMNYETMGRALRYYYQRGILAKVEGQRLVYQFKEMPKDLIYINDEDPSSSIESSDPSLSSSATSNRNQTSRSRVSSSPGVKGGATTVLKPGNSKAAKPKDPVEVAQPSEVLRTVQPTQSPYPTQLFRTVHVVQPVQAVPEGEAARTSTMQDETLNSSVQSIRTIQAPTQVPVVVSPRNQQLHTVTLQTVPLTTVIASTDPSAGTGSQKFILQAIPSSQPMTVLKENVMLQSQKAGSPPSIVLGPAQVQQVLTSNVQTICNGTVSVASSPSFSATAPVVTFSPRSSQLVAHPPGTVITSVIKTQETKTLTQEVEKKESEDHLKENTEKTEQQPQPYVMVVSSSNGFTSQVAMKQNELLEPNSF
# Sequence of ETV6 (P41212 whole entry): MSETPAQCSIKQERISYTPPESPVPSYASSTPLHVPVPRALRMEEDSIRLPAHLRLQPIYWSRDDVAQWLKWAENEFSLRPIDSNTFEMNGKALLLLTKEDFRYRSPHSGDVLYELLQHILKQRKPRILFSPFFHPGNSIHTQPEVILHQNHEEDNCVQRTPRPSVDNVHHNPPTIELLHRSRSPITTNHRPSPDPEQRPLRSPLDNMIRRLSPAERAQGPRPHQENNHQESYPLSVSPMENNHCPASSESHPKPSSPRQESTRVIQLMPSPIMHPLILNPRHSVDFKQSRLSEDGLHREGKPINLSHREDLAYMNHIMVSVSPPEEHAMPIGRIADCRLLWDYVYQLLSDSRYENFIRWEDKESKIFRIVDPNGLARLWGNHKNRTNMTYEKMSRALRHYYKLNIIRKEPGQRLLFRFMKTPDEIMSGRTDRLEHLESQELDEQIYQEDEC
# Sequence of SPIB (Q01892 whole entry): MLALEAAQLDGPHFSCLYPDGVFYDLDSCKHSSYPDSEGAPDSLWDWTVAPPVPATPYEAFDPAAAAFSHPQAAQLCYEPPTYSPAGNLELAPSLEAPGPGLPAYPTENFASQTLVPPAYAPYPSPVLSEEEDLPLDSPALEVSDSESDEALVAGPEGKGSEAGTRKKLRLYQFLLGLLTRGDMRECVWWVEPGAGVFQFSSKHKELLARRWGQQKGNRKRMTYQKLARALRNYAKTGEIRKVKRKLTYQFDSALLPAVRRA
# Sequence of ETV5 (P41161 whole entry): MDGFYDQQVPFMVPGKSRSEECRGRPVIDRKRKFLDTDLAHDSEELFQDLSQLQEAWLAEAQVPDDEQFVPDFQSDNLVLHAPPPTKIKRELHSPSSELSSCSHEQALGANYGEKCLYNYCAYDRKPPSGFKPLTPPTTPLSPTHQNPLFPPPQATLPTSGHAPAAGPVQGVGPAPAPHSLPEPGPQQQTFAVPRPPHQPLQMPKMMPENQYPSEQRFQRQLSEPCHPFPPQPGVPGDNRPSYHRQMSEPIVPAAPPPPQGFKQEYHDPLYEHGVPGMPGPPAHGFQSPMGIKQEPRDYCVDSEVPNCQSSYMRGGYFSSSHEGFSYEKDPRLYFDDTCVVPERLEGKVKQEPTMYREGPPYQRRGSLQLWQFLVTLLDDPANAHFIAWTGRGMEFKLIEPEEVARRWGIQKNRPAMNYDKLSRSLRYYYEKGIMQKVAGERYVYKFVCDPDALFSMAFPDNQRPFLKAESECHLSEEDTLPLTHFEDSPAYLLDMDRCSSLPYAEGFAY
sequence,measurement,setting,value
GCAACC,binding signal,[1],"1.06 fold enrichment (6-mer frequency, TF over GST control)"
same,binding signal,[2],"1.07 fold enrichment (6-mer frequency, TF over GST control)"
same,binding signal,[3],"1.06 fold enrichment (6-mer frequency, TF over GST control)"
same,binding signal,[4],"1.04 fold enrichment (6-mer frequency, TF over GST control)"
same,binding signal,[5],"1.13 fold enrichment (6-mer frequency, TF over GST control)"
same,binding signal,[6],"1.11 fold enrichment (6-mer frequency, TF over GST control)"
same,binding signal,[7],"1.04 fold enrichment (6-mer frequency, TF over GST control)"
same,binding signal,[8],"1.09 fold enrichment (6-mer frequency, TF over GST control)"
same,binding signal,[9],"1.17 fold enrichment (6-mer frequency, TF over GST control)"
same,binding signal,[10],"1.04 fold enrichment (6-mer frequency, TF over GST control)"
same,binding signal,[11],"1.09 fold enrichment (6-mer frequency, TF over GST control)"
same,binding signal,[12],"1.03 fold enrichment (6-mer frequency, TF over GST control)"
same,binding signal,[13],"1.02 fold enrichment (6-mer frequency, TF over GST control)"
same,binding signal,[14],"1.1 fold enrichment (6-mer frequency, TF over GST control)"
same,binding signal,[15],"1.03 fold enrichment (6-mer frequency, TF over GST control)"
same,binding signal,[16],"1.03 fold enrichment (6-mer frequency, TF over GST control)"
same,binding signal,[17],"1.02 fold enrichment (6-mer frequency, TF over GST control)"
same,binding signal,[18],"1.02 fold enrichment (6-mer frequency, TF over GST control)"
same,binding signal,[19],"1.02 fold enrichment (6-mer frequency, TF over GST control)"
